The record followed here is PubChem BioAssay (NCATS).

Results filed as inconclusive are left out. Calls of active or inactive are those of the source. Unless noted, the call rests on the fitted dose curve; in most records, active means well fitted curve in the direction sought with a large enough effect; inconclusive means small, poorly fitted or top-dose-only effect, or another doubt; inactive means no such curve, though single readings can be large; an effect the other way counts as inactive or inconclusive.

For assay [1], the target named is Cytochrome P450 2C19 (Homo sapiens) (UniProt P33261). Kind of assay: qHTS Assay for Inhibitors and Substrates of Cytochrome P450 2C19 (AID 899). Further: nearly all actives have a fitted effect of over 60% in size. Further: potency means the concentration at half of the fitted maximal effect. The note with it: recombinant CYP2C19, luciferin-H EGE luminescence; series mostly up to 57.1 µM. The essentials:
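Human CYP2C19 (5nM) with Luciferin-H EGE at 10uM (its KM) in 50mM KPO4 was preincubated with compound for 10 min at 37C. NADPH regeneration started a 60 min 37C reaction. Luciferin was read by luminescence, normalized to 57uM ketoconazole.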
On the technique in general: In qHTS, concentration-response curves come from the screen itself.

Assay [2] in a line: qHTS Assay for Identification of Small Molecule Agonists for Hypoxia Response Element Signaling Pathway (AID 914; active means well fitted activation curve with a large enough effect in the signal ratio, with a control signal flat, not every such curve was filed as active; the % refers to the signal ratio; further: potency means the concentration at half of the fitted maximal effect; on activation: % of control where 0% means no effect). The note with it: ME-180 (cervical carcinoma) HRE-bla reporter, beta-lactamase ratio, CoCl2, 17 h; activation: stronger effect = higher value. In a few lines:
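qHTS titration; ME-180 HRE-bla cells; EC50 CoCl2 co-treatment, 17 h at 37 degrees Celsius; CCF4 dye, ex 405nm, em 460nm and 530nm; %Activity from ratio; AC50.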

Assay [3] in a line: qHTS profiling for inhibitors of Plasmodium falciparum (3D7) proliferation (AID 743322).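 Further: infected erythrocytes exposed to compound for 72 h before lysis; 100% = DMSO vehicle wells and 0% = 0.29 µM artemisinin.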 As to conditions: P. falciparum 3D7 proliferation; at 9.63 µM (top of the series). The essentials: (§1)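 Parasite DNA was quantified by SYBR Green I fluorescence (ex 485, em 535 nm) after overnight lysis in saponin/Triton buffer at room temperature. Cultures at 0.3% parasitemia and 2.5% hematocrit were first exposed to compound for 72 h at 37 C; signals were normalised to artemisinin (0.29 uM) and vehicle wells.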

Assay [4] in a line: qHTS profiling for inhibitors of Plasmodium falciparum (DD2) proliferation (AID 743323; call rule not given here). As to conditions: lower = more inhibition; at 9.63 µM (top of the series). The essentials: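 1536-well qHTS; infected RBCs 0.3% parasitemia/2.5% Hct final; cpd 72 h 37 C 5% CO2; lysis buffer + SYBR Green I, o/n RT dark; FI 485/535; norm. to 0.29 uM artemisinin and DMSO, plate-stack corrected.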

Assay [5] is described as follows: qHTS profiling of the MIPE4 collection as inhibitors of Plasmodium falciparum (3D7) proliferation (AID 743344; call rule not given here;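 further: scaled between DMSO vehicle wells and 0.29 µM artemisinin as full inhibition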). As to conditions: P. falciparum 3D7 in erythrocytes, SYBR Green DNA fluorescence, 72 h; at 9.64 µM (top of the series). In a few lines: as §1
Assay [6] in a line: qHTS profiling of the MIPE4 collection as inhibitors of Plasmodium falciparum (DD2) proliferation (AID 743345; call rule not given here). As to conditions: P. falciparum Dd2 in erythrocytes, SYBR Green DNA, 72 h; at 9.64 µM (top of the series). The essentials:
as §1

Assay [7] is described as follows: qHTS profiling of the MIPE4 collection as inhibitors of Plasmodium falciparum (DD2) proliferation (Rep 2) (AID 743346; call rule not given here). The note with it: P. falciparum Dd2 in erythrocytes, SYBR Green DNA, 72 h; at 9.64 µM (top of the series). In a few lines:
as §1

A short description of assay [8]: qHTS profiling of the MIPE4 collection as inhibitors of Plasmodium falciparum (HB3) proliferation (AID 743347; call rule not given here;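 further: plate controls were DMSO vehicle wells for no effect and artemisinin wells for full effect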). The note with it: P. falciparum HB3 in erythrocytes, SYBR Green DNA, 72 h; at 9.64 µM (top of the series). In a few lines: as §1
In assay [9] the target is Cytochrome P450 2C9 (Homo sapiens) (UniProt P11712). The assay can be described thus: qHTS Assay for Inhibitors and Substrates of Cytochrome P450 2C9 (AID 883). Further: potency means the concentration at half of the fitted maximal effect; nearly all actives have a fitted effect of over 60% in size. As to conditions: recombinant CYP2C9, luciferin-H luminescence, 60 min; series mostly up to 25.6 µM. The essentials:
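Human CYP2C9 (10nM) hydroxylated Luciferin-H (100uM, at its KM) to luciferin in 25mM KPO4. Compound was preincubated 10 min at 37C, then NADPH regeneration started a 60 min reaction at 37C. Luminescence was read after detection reagent, normalized to 57uM sulphaphenazole.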

Assay [10] deals with Guanine nucleotide-binding protein G(i) subunit alpha-1 (Homo sapiens) (UniProt P63096). Kind of assay: qHTS Assay for Inhibitors of RGS12 GoLoco Motif Activity (Green Fluorophore) (AID 879).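 Further: 0% = labeled peptide with Gαi1 and full inhibition = labeled peptide alone without protein; negative values mean loss of peptide binding seen as reduced polarization.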 As to conditions: Galphai1/FITC-RGS12 GoLoco peptide, fluorescence polarization; series mostly up to 57.1 µM. The essentials: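 A drop in FITC polarization marked displacement of the FITC-tagged RGS12 GoLoco peptide (10 nM) from Gαi1 (50 nM). Compounds were incubated 10 min at room temperature in Tris pH 7.5 buffer containing 150 mM NaCl, 0.1 mM GDP and 0.05% NP40; unlabeled peptide titration served as control.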

A short description of assay [11]: qHTS Assay for Identification of Small Molecule Agonists for Thrombopoietin (TPO) Signaling Pathway (AID 917). Further: on the % scale 0 is the no-effect control and ±100 the full control effect. As to conditions: TPO signaling pathway reporter cells, agonist qHTS, stimulated with TPO at its EC50; series mostly up to 38.5 µM. The essentials: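 Human TPO receptor–transfected Ba/F3 cells (murine, IL-3-dependent) in IL-3-deficient medium; compounds plus TPO at EC50, 26 pM final; 24 hrs, 37 C; GpIIb-luciferase luminescence after 10 min RT detection.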

The target of assay [12] is Pyruvate kinase (Leishmania mexicana) (UniProt Q27686). Kind of assay: qHTS Validation Assay for Inhibitors of Leishmania Mexicana Pyruvate Kinase (AID 945).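 Further: 0% = DMSO only neutral control wells.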 The note with it: purified L. mexicana pyruvate kinase, enzyme activity, E451W mutant enzyme; series mostly up to 57.5 µM. In a few lines: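 Read-out: luminescence from PKLight stop/detection reagent, data normalized to DMSO. Reaction: 0.2 nM E451W LmPYK, 0.5 mM PEP, 0.1 mM ADP, pH 7.2, 1 h room temperature.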

The target in assay [13] is Pyruvate kinase PKM (Homo sapiens) (UniProt P14618). Kind of assay: qHTS Assay for Activators of Human Muscle Pyruvate Kinase (AID 954; active means well fitted curve in the direction sought with a large enough effect, not every such curve was filed as active;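 further: 0% = uninhibited enzyme and -100% = no enzyme or full thiadiazolimine inhibition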). The note with it: purified human muscle pyruvate kinase, luciferase-coupled luminescence, 1 h; series mostly up to 57.5 µM. The essentials: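 PKM2, human, >95% pure, 0.1 nM; PEP 0.5 mM (Km), ADP 0.1 mM; 50 mM imidazole pH 7.2, 50 mM KCl, 0.01% Tween 20, 0.05% BSA; 1 h RT; luciferase luminescence readout.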

For assay [14], the target named is Alpha-galactosidase A (Homo sapiens) (UniProt P06280). The assay can be described thus: Counterscreen for Glucocerebrosidase Inhibitors: qHTS Assay for Human alpha-Galactosidase at pH 4.5 (AID 992). Further: 0% is about no effect. As to conditions: purified enzyme, fluorogenic substrate; series mostly up to 76.9 µM. The essentials:
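Fluorogenic 4-MU alpha-D-galactoside (80 uM) hydrolysis, 2 nM enzyme, pH 4.5 citrate buffer + 0.005% Tween-20; 20 min RT; NaOH/glycine pH 10 stop; Ex365/Em440. Compounds titrated 0.7 nM–77 uM; Hill-equation AC50.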
(Counterscreens check selectivity or assay interference.)

The target of assay [15] is alpha-glucosidase (Oryza sativa, rice) (UniProt Q653V4). The assay can be described thus: Counterscreen for Glucocerebrosidase Inhibitors: qHTS Assay for Rice alpha-Glucosidase at pH 5.0 (AID 997).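 Further: 0% = full activity with enzyme and -100% = basal without enzyme.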 As to conditions: rice alpha-glucosidase enzyme activity; series mostly up to 76.9 µM. In a few lines: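 Endpoint fluorogenic assay at pH 5.0: compounds (0.7 nM to 77 uM) titrated against 4 nM rice enzyme and 400 uM 4-MU-alpha-glucoside for 20 min at room temperature; NaOH/glycine stop, read ex 365/em 440 nm, Hill-fitted AC50.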

In assay [16] the target is Tyrosyl-DNA phosphodiesterase 1 (Homo sapiens) (UniProt Q9NUW8). Kind of assay: Confirmation Assay for Inhibitors of Tyrosyl-DNA Phosphodiesterase (TDP1) (AID 489007). Further: potency means the concentration at half of the fitted maximal effect; nearly all actives have a fitted effect of over 40% in size. As to conditions: recombinant human TDP1 enzymatic activity, dose-response. The essentials:
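AlphaScreen assay of tyrosine-FITC cleavage from a biotinylated DNA substrate (15 nM) by E. coli-expressed human Tdp1 (1 nM). Sequence: compound preincubation 15 min, reaction 5 min, bead detection 10 min, all at room temperature. No-enzyme wells give maximum signal.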

Assay [17] is described as follows: Cytotoxicity counterscreen for NFkB agonists and antagonists (AID 624476).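 Further: cells exposed to compound for 48 hours; on the % scale 0 is the no-effect control and ±100 the full control effect.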 The note with it: NFkB reporter cell line viability counterscreen; series mostly up to 15.4 µM.
The nature of assay [18]: qHTS Assay for Identification of Small Molecule Agonists for NFkB Signaling Pathway. (AID 624478).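 Further: compounds tested together with TNF alpha at its EC50 of 10 pM; 0% is about no effect.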 The note with it: NFkB pathway reporter cell assay, agonist mode, cells co-stimulated with 10 pM TNF alpha; series mostly up to 15.4 µM. The essentials:
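Compounds were added with 10 pM TNF alpha (EC50 level) to ME-180 NFkB-bla cells in low-serum Opti-MEM and incubated 5 hrs at 37 C. Beta-lactamase FRET read-out used 405 nm excitation and 460 and 530 nm emission.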

A short description of assay [19]: qHTS Assay for Identification of Small Molecule Antagonists for NFkB Signaling Pathway. (AID 624479; calls by dose curve; further: on the % scale 0 is the no-effect control and ±100 the full control effect). As to conditions: NFkB pathway reporter cell assay, antagonist mode; series mostly up to 12.8 µM.

Chain of Cytochrome P450 2C19 (Homo sapiens) (P33261 whole entry, looked up): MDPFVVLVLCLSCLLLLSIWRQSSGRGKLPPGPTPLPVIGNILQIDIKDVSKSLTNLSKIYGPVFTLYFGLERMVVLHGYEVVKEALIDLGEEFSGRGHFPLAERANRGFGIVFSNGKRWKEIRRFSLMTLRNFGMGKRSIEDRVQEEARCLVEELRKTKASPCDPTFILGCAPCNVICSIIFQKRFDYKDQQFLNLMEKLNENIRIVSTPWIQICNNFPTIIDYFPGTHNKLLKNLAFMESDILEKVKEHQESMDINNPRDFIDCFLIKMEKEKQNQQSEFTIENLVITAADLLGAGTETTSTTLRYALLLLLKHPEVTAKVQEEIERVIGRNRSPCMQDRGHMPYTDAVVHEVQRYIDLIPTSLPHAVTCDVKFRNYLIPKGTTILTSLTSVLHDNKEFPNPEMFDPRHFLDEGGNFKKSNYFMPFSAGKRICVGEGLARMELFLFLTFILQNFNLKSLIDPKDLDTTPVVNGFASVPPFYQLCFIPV
Chain of Tyrosyl-DNA phosphodiesterase 1 (Homo sapiens) (Q9NUW8 whole entry, looked up): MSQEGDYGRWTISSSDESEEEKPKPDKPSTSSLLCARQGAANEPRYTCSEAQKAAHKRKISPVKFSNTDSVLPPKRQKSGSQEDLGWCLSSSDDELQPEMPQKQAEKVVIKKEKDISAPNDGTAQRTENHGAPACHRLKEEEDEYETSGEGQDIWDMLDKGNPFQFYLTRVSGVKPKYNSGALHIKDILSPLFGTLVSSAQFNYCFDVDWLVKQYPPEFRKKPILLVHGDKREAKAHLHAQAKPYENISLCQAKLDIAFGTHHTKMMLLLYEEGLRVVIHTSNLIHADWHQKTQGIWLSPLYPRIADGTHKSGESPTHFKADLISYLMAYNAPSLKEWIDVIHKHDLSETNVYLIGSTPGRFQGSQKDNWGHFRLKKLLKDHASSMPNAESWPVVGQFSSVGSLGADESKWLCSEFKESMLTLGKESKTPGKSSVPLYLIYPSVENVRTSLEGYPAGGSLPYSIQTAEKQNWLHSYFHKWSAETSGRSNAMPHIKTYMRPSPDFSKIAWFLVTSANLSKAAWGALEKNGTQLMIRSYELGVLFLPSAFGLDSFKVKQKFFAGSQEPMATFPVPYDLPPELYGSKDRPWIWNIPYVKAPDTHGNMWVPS
Chain of Pyruvate kinase PKM (Homo sapiens) (P14618 whole entry, looked up): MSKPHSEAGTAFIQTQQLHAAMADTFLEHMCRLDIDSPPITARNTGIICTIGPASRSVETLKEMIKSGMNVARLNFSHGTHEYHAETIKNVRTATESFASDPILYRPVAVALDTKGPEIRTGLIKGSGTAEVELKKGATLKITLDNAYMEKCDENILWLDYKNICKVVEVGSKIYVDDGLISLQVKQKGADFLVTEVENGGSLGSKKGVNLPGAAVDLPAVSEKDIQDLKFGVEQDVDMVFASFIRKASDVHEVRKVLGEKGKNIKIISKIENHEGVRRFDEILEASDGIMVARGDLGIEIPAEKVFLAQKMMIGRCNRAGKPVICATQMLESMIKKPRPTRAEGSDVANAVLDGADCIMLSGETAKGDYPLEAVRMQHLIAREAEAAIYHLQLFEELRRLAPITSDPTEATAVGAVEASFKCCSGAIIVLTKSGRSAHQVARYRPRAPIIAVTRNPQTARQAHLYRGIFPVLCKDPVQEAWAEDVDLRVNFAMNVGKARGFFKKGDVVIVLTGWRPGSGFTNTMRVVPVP
Chain of Pyruvate kinase (Leishmania mexicana) (Q27686 2-499 E452W): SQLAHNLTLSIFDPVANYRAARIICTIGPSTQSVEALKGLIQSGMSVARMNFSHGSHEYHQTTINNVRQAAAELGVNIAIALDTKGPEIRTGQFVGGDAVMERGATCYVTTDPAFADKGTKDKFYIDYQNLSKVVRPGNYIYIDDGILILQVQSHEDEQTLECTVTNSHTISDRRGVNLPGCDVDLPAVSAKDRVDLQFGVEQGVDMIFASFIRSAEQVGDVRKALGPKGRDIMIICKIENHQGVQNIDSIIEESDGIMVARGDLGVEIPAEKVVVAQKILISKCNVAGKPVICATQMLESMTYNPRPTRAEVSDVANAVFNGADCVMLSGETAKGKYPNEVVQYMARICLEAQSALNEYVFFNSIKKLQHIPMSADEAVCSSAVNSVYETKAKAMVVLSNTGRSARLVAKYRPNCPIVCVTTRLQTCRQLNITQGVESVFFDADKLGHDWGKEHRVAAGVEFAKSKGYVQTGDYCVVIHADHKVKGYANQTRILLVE
Chain of Alpha-galactosidase A (Homo sapiens) (P06280 whole entry, looked up): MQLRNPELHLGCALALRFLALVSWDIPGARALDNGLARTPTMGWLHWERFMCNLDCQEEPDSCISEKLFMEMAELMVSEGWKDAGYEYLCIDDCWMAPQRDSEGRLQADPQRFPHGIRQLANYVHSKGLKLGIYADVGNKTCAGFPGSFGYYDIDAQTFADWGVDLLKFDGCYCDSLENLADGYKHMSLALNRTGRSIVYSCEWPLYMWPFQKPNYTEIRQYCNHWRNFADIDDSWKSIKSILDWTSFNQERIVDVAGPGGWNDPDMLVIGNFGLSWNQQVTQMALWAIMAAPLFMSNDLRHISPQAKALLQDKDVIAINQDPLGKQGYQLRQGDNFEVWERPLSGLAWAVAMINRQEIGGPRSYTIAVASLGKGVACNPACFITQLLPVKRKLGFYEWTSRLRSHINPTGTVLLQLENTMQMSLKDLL
Chain of Guanine nucleotide-binding protein G(i) subunit alpha-1 (Homo sapiens) (P63096 whole entry, looked up): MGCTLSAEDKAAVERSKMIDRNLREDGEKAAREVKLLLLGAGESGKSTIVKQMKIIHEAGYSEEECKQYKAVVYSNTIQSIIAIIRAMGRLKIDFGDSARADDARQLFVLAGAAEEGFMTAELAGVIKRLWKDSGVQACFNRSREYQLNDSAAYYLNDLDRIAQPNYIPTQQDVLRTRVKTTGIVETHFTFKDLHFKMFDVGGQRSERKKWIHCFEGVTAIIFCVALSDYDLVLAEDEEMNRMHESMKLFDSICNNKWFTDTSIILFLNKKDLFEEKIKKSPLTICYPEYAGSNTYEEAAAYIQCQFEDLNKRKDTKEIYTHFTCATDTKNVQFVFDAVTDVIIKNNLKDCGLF
Chain of Cytochrome P450 2C9 (Homo sapiens) (P11712 whole entry, looked up): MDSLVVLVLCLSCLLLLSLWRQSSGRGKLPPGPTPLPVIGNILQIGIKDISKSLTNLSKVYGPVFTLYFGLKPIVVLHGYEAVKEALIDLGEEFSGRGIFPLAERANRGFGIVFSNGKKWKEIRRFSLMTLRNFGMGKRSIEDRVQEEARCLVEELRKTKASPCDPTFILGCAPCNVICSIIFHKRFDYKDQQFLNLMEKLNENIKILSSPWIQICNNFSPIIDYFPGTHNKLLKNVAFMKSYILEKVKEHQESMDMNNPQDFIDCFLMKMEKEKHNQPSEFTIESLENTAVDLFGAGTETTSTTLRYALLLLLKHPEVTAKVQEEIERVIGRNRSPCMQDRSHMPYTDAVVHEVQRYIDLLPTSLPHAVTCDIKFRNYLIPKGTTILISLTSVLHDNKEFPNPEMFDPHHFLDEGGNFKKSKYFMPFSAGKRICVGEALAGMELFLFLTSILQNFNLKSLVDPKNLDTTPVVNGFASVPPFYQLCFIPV

For the compound `O=C(O)[C@@H]1[C@@H]2C[C@H]3c4[nH]c5ccccc5c4CCN3C[C@@H]2CC[C@@H]1O`, the Potency entry in [1] is “inactive”.
Consider `C[C@@]12C=CC(=O)C=C1CC[C@H]1[C@H]3CC[C@](O)(C(=O)CO)[C@]3(C)CC(=O)[C@@H]12`, for which, in [2], the activation is -13.5% (inactive).
As to `C=C(C)[C@H]1CC[C@]2(CO)CC[C@]3(C)[C@@H](CC[C@H]4[C@@]5(C)CC[C@@H](O)C(C)(C)[C@@H]5CC[C@@]43C)[C@H]12`, the Potency in assay [2] was 1.26 µM (active).
Take `CO[C@@H]1C=CO[C@]2(C)Oc3c(C)c(O)c4c(O)c(c(C=NN5CCN(C)CC5)c(O)c4c3C2=O)NC(=O)C(C)=CC=C[C@H](C)[C@H](O)[C@H](C)[C@H](O)[C@H](C)[C@H](OC(C)=O)[C@H]1C`: the remaining parasite growth % (stronger effect = lower value) in [3] was determined as 5.75%. For the same compound, the activity, percent of control in assay [4] came out at 4.21%. Moreover, the parasite growth, % of DMSO control in assay [5] is 5.98%. In assay [6], this compound gave a parasite growth remaining, % of DMSO control (lower = more inhibition) of 11.9%. Moreover, the parasite growth, % of control (lower = inhibition) in assay [7] amounted to 22.5%. In assay [8], the growth, % of control turned out to be 5.71%.
`CC#C[C@@]1(O)CC[C@H]2[C@@H]3CCC4=CC(=O)CCC4=C3[C@H](c3ccc(N(C)C)cc3)C[C@]21C`: in [9], the Potency was 3.98 µM (active).
Turning to `C[C@H](NCCC(c1ccccc1)c1ccccc1)c1ccccc1`, in assay [1], the Potency was 5.01 µM (active).
Turning to `C#C[C@]1(O)CC[C@@H]2[C@H]3CCC4=CCCC[C@@H]4[C@@H]3CC[C@@]21C`, the Potency in assay [1] was 3.98 µM (active).
Consider `C[C@@H](CN1c2ccccc2Sc2ccccc21)N(C)C`, for which the compound was called inactive in [10], in assay [11], in assay [12], in assay [13], in [14] and in [15].
With `FC(F)(F)c1ccccc1-c1ccc2ncnc(NC3CCNCC3)c2c1`, the activation in assay [2] is -6.93% (inactive).
With `COc1ccc2c(c1)N(C[C@@H](C)CN(C)C)c1ccccc1S2`, the activation in assay [2] is -28.7% (inactive).
For the compound `CC1=C(CCC(=O)O)c2cc3nc(cc4[nH]c(cc5[nH]c(cc1n2)c(C)c5C(C)O)c(C)c4C(C)O)C(C)=C3CCC(=O)O` (configuration not stated), in assay [16], the Potency is 6.31 µM (active).
For `CCC(C)(C)C(=O)O[C@@H]1C[C@H](C)C=C2C=C[C@H](C)[C@@H](CC[C@H]3C[C@@H](O)CC(=O)O3)[C@H]21`, the result in assay [17], in assay [18] and in assay [19] was inactive.
Consider `COc1c(O)cc(O)cc1O`, for which the Potency in [16] was 8.91 µM (active).
Still for that read-out and setting: next, `Cc1cc(O)c(C=O)c2c1C(=O)Oc1c(COC(=O)/C=C/C(=O)O)c(O)c(C(=O)O)c(C)c1O2`: 3.16 µM (active).
On to `Cc1cc(O)c(C=O)c2c1C(=O)Oc1c(C)c(O)c3c(c1O2)C(O)OC3=O` (configuration not stated), for which the Potency in [16] is 5.62 µM (active).
